# From PubChem BioAssay AID827 (SRMLSC, 2007)
# The whole screen tested about 140,000 compounds, of which about 1,700 (1.2%) were called active. The sample as a whole holds a higher share of actives than the screen did. A number with no mark means an inactive call.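 The calls were made as follows: active = viability at or below a set limit, 4 SD under the median of all tested compounds (cut at about 3.7% in these data); inactive = the rest.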
# Experiment: growth suppression of PTEN-null HCT116, primary screen, cell-based, CellTiter-Glo (AID 827);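 also: PTEN knockout HCT116 line with beta catenin targeted HCT116 as companion control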
# Settings: 60 h, at 10 µM, active compounds read low
row,Structure (SMILES),viability
1,O=C(CCCN1C(=O)c2cccc3cccc(c23)C1=O)N1CCN(Cc2ccc3c(c2)OCO3)CC1,89.4%
2,O=C(/C=C\c1cn(-c2ccccc2)nc1-c1cccs1)N1CCOCC1,67.3%
3,Cc1ccc(-c2nn(-c3ccccc3)cc2C(=O)Nc2cccc(S(=O)(=O)N3CCOCC3)c2)cc1,89.5%
4,Cc1cc(C(=O)N/N=C/c2cc([N+](=O)[O-])cc(C)c2O)n[nH]1,83%
5,CC1CCN(c2ccc(C(=O)Nc3nnc(C4CC4)s3)cc2[N+](=O)[O-])CC1,96.1%
6,Cc1cc(C)c2nc(SCCC#N)nc(C)c2c1,109%
7,CCCCCC(=O)NC(=S)NNC(=O)c1ccc([N+](=O)[O-])cc1,37.4%
8,CC(=O)c1c(N2CCN(c3ccc(F)cc3)CC2)nc(=S)n(-c2ccccc2)c1C,93%
9,CCn1nc(C)c(/C=N/NC(=O)Cc2ccc(Cl)cc2)c1C,91.7%
10,COc1ccc(CCN(C(=O)COc2ccccc2)c2nc(-c3ccccc3)cs2)cc1OC,74.5%
11,Cc1cccc(OCC(=O)NC(=S)Nc2ccccc2N2CCOCC2)c1,99.9%
12,CC1CCN(c2ccc(C(=O)NCc3ccc4c(c3)OCO4)cc2[N+](=O)[O-])CC1,85.2%
13,c1ccc2cc3c(NCCN4CCOCC4)ccnc3cc2c1,3.31% (active)
14,COC(=O)CN1C(=S)N(c2ccccc2)C(=O)C1CC(=O)Nc1ccc(Cl)cc1 (configuration not stated),91.3%
15,Cc1ccc(NC(=O)CC2S/C(=N/N=C3\CCCc4ccccc43)NC2=O)cc1 (configuration not stated),65.5%
16,CNc1nc(Nc2ccc(C)c(Cl)c2)nc(N)c1[N+](=O)[O-],2.94% (active)
17,O=[N+]([O-])c1ccc(C=Nc2ccc(Cl)cc2Cl)s1,2.41% (active)
18,CCOC(=O)c1c(C)[nH]c2c1-c1ccccc1C(=O)C2=O,1.66% (active)
19,CSc1nc(C)cc(SC(C(C)=O)C(=O)Nc2ccccc2)n1 (configuration not stated),88.1%
20,N#C/C(=C/c1cccc([N+](=O)[O-])c1)c1nnc2n1CCCCC2,30.1%
21,CCn1cc(/C=C2/SC(=S)NC2=O)c(C)n1,103%
22,Cc1nc(NCCN)c(C#N)c2c1COC(C)(C)C2,101%
23,O=C1CCCCC(=O)c2ccccc2N1,97.7%

row,Structure (SMILES),viability
1,COc1cccc(NC(=O)Cc2ccc(C)cc2)c1,113%
2,COc1cc(NC(=O)Nc2ccc(C)cc2)cc([N+](=O)[O-])c1,79.8%
3,COc1ccc2nc(Nc3nc4ccc(NC(C)=O)cc4s3)sc2c1,1.64% (active)
4,COCCNc1nc(N)c([N+](=O)[O-])c(NCCO)n1,100%
5,COc1ccccc1/C=N\Nc1cc(C)nc(-n2nc(C)cc2C)n1,2.6% (active)
6,COc1ccc(NS(=O)(=O)c2ccc(NC(=S)NC(=O)/C=C/c3ccc(C)cc3)cc2)nn1,94.4%
7,CCC(=O)/C=C1\Sc2ccccc2N1CC,95.3%
8,O=C(Cc1ccc(Cl)c(Cl)c1)Nc1ccc(SC(F)F)cc1,26.6%
9,O=C(CSc1nc2ccc([N+](=O)[O-])cc2[nH]1)c1ccc(Cl)cc1,103%
10,O=C(COc1ccc(/C=N/NC(=O)c2ccc(O)cc2)cc1)Nc1ccc([N+](=O)[O-])cc1,60.2%
11,Cn1c(C(=O)NCCN2CCc3ccccc3C2)cc2c(=O)[nH]c3ccccc3c21,75.8%
12,O=C(Nc1cccc2ccccc12)N1CCN(Cc2ccc3c(c2)OCO3)CC1,1.32% (active)
13,CN(C)CCNC(=O)Cc1ccc([N+](=O)[O-])cc1,98.8%
14,COC(=O)c1c(NC(=O)CN2CCN(S(=O)(=O)c3ccccc3[N+](=O)[O-])CC2)sc2c1CCC(C)C2 (configuration not stated),93.5%
15,CCOc1ccc2nc(Nc3nc4ccc(NC(C)=O)cc4s3)sc2c1,90.5%
16,COc1cc(NC(=O)COC(=O)CSc2ccc3ccccc3c2)c(C)cc1[N+](=O)[O-],96.9%
17,CCCNC(=O)OC[C@H]1O[C@H](CCO/N=C/[C@@H](NS(=O)(=O)c2ccc(C)cc2)[C@H](C)/C=C/CC(=O)OC)C=C[C@@H]1Oc1ccc(OC)cc1,0.23% (active)
18,Cc1ccc(-n2nc(C)c(/C=N/NC(=O)c3cccs3)c2Cl)cc1,55.5%
19,CC(=O)NCCC(=O)Nc1nc(C)c(Cc2ccc3c(c2)OCO3)s1,99.8%
20,CCOC(=O)C1=C(C)N=c2s/c(=C\C(=O)OC)c(=O)n2C1c1ccc(OC)cc1 (configuration not stated),95.2%
21,O=C(c1cncc(Br)c1)N1CCN(c2ccc([N+](=O)[O-])cc2)CC1,83.7%
22,CCOC(=O)CN(Cc1ccc(OC)c(OC)c1)S(=O)(=O)c1ccc(OC)cc1,96.9%
23,CNC(=S)N/N=C/c1cn(Cc2ccc(C)cc2)c2ccccc12,49.9%

row,Structure (SMILES),viability
1,CC(C)Nc1nnc(SCC(=O)c2c[nH]c3ccccc23)s1,87.3%
2,COc1ccc(CC(=O)Nc2ccc(C(=O)NC(C)(C)C)cc2)cc1,92.4%
3,Cc1cc2oc(C(=O)Nc3c(C)n(C)n(-c4ccccc4)c3=O)c(C)c2cc1Cl,85%
4,Cc1cc(Br)ccc1NC(=O)C1CCCO1 (configuration not stated),97.1%
5,COC(=O)Cc1csc(/N=C/c2c(O)n(-c3cccc(C(F)(F)F)c3)c(=O)c3ccccc23)n1,47.7%
6,O=C(O)c1cccc(S(=O)(=O)Nc2ccc(O)cc2Sc2nc3ccccc3s2)c1,94%
7,CC(C)CCN1C(=O)c2ccc(C(=O)Nc3cccc(S(N)(=O)=O)c3)cc2C1=O,88.8%
8,N=c1n(CCc2ccccc2)c2ccccc2n1Cc1ccccc1F,1.8% (active)
9,O=C(O)c1cnn2c(C(F)(F)F)cc(-c3ccccc3)nc12,95.3%
10,O=C1CCCC2=C1C(c1ccccc1)n1c(s/c(=C/c3cccc(F)c3)c1=O)=N2 (configuration not stated),80.9%
11,COCCCNC(=O)Cn1cc(/C=C(\C#N)C(=O)N2CCN(c3ccccc3)CC2)c2ccccc21,86.2%
12,O=C1C2C3C=CC(C4CC34)C2C(=O)N1c1nccs1 (configuration not stated),101%
13,O=C(Nc1ccc2c(c1)OCO2)c1ccc(N2C(=O)c3ccccc3C2=O)cc1,93.1%
14,Cc1cc(Cl)ccc1NC(=S)N1CCC(C(N)=O)(N2CCCCC2)CC1,88.6%
15,COc1ccc(OC)c(C2C3=C(N=c4s/c(=C\c5cccc(O)c5)c(=O)n42)c2ccccc2CC3)c1 (configuration not stated),3.19% (active)
16,CSCC[C@H](NC(=O)OC(C)(C)C)C(=O)N/N=C/c1cc2ccc(C)cc2nc1Cl,1.55% (active)
17,COC(=O)c1ccc(C(=O)OC)c(NC(=S)N2CCN(c3cc(Cl)ccc3C)CC2)c1,90.3%
18,C/C(=N/NS(=O)(=O)c1ccccc1)c1ccc(NC(=O)C(F)(F)F)cc1,96.4%
19,COC(=O)c1sc2ncccc2c1OCc1ccc(Cl)cc1Cl,63.7%
20,C=CCOc1ccc(/C=N/NC(=O)C(C)Sc2ccccn2)cc1OCC (configuration not stated),103%
21,CCOc1ccc(C(=O)NC(=S)Nc2ccc(NC(=O)C(C)C)cc2)cc1[N+](=O)[O-],87.9%
22,COc1ccc(C(CCNCc2ccccc2F)c2ccc(F)cc2)cc1 (configuration not stated),10.1%
23,S=C(NCc1ccc(Cl)cc1)NC1CCCCC1,77.6%

row,Structure (SMILES),viability
1,S=C(NCc1ccc(Cl)cc1)NC12CC3CC(CC(C3)C1)C2,2.95% (active)
2,Clc1cccc(CN2COc3c(cc(Cl)c4cccnc34)C2)c1,3.76% (active)
3,Cc1nc(C)c(C(=O)Nc2cccc(C)c2C)o1,109%
4,O=C(CC(O)(C(F)(F)F)C(F)(F)F)Nc1ccc(Cl)c(Cl)c1,2.05% (active)
5,O=c1[nH]n(-c2cccc(Cl)c2)c2ncccc12,95.2%
6,CCCC(NS(=O)(=O)c1ccc(OC)cc1)C(=O)O (configuration not stated),91.3%
7,c1ccc(-c2cc3c(NCC4COc5ccccc5O4)ncnc3s2)cc1 (configuration not stated),42.1%
8,NC(N)=N/N=C/c1ccc(OCc2ccc(Cl)cc2Cl)cc1,1.56% (active)
9,Cc1cccc(N2CCN(C(=O)c3cnn4c(C(F)F)cc(-c5ccccc5)nc34)CC2)c1C,3.53% (active)
10,CCN(CC)S(=O)(=O)c1ccc(C)c(NC(=O)COc2ccc(Br)cc2Cl)c1,84.6%
11,COc1ccc(CC(=O)N/N=C(\C)c2ccccn2)cc1,4.88%
12,CC1CCCCN1C(=S)NCc1ccccc1 (configuration not stated),94.7%
13,Nc1nnc(SCC(=O)Nc2ccc3nc(SCC(=O)Nc4ccccc4)sc3c2)s1,72.2%
14,COc1ccc(/C=C2/C(=O)OCc3cc(OC)c(OC)cc32)c(OC)c1,71.4%
15,CC(C)Nc1nnc(SCC(=O)/C=C2\N(C)c3ccccc3C2(C)C)s1,79%
16,OC(CNCC1CCCO1)Cn1c2ccc(Br)cc2c2cc(Br)ccc21 (configuration not stated),1.31% (active)
17,Cc1ccc(S(=O)(=O)N2CCN(CC(=O)N/N=C/c3cc([N+](=O)[O-])ccc3Cl)CC2)cc1,74.4%
18,NC1=NN(c2cccc(C(=O)O)c2)C(=O)C1,104%
19,COc1ccc(C2CC(c3ccccc3)=NN2C(=O)c2ccc(Cl)c([N+](=O)[O-])c2)cc1 (configuration not stated),10.4%
20,O=C(/C=C/c1ccccc1[N+](=O)[O-])NCC1CCCO1 (configuration not stated),102%
21,CCOc1ccc(S(=O)(=O)N(CC(=O)NCC(F)(F)F)Cc2ccco2)cc1,99.2%
22,COc1ccccc1CNC(=O)CN1CCC(n2cnc3cc(F)ccc32)CC1,101%
23,CCCCOc1ccc(C(=O)NN2CCN(C)CC2)cc1,102%
